# Results reported in PubChem BioAssay (NCATS).
# Unmarked numbers belong to inactive results. Results filed as inconclusive are left out. Entries that show only a call come without a potency. Active and inactive are the calls of the source. Calls follow the shape of the dose curve; as a rule, active = well fitted curve in the direction sought with a large enough effect; inconclusive = small, poorly fitted or top-dose-only effect, or another doubt; inactive = no such curve, though single readings can be large; an effect the other way counts as inactive or inconclusive. Where a SMILES comes first, the peptide text is derived from it. [ ]: non-standard residue; d: D form. ξ: configuration not given here. ξTyr(βOH) = NC(C(=O)O)C(O)c1ccc(O)cc1
# Legend:
# [1] = molecular target: Glutathione peroxidase 1 (Homo sapiens) (UniProt P07203); assay: Primary qHTS Assay for Inhibitors of Recombinant Selenoprotein Glutathione Peroxidase 1 (GPX1) (AID 1845191); conditions: recombinant GPX1, GR-coupled NADPH fluorescence, 15 min; series mostly up to 27.7 µM; also: nearly all actives have a fitted effect of over 65% in size
# Chain of Glutathione peroxidase 1 (Homo sapiens) (P07203 whole entry, looked up): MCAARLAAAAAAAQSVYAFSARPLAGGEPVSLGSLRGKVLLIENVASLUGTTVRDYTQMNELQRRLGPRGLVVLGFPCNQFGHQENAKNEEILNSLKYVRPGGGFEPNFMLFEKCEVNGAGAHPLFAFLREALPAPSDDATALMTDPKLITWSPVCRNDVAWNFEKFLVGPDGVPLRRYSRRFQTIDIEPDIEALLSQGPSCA
# Procedure, shortened: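 GR-coupled readout: NADPH consumption tracked by fluorescence, ex 340/em 450 nm, at t=0 and after 15 min at RT. Final mix 10 nM GPX1, 1 mM GSH, 0.5 mM CHP, 0.5 mM NADPH, 100 nM GR, 0.01% BSA, following 30 min enzyme–compound preincubation.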
# [2] = molecular target: Phospholipid hydroperoxide glutathione peroxidase GPX4 (Homo sapiens) (UniProt P36969); assay: Primary qHTS Assay for Inhibitors of Recombinant Selenoprotein Glutathione Peroxidase 4 (GPX4) (AID 1845192); conditions: recombinant GPX4, GR-coupled NADPH fluorescence, 15 min; series mostly up to 27.8 µM; also: nearly all actives have a fitted effect of over 65% in size
# Chain of Phospholipid hydroperoxide glutathione peroxidase GPX4 (Homo sapiens) (P36969 whole entry, looked up): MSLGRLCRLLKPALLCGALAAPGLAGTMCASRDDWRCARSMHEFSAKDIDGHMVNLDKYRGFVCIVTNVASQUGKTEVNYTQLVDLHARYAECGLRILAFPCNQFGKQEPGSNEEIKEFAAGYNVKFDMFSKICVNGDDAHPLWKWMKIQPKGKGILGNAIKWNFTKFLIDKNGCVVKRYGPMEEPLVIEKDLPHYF
# Procedure, shortened: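 Steps: GPX4 plus compound, 30 min RT; add GR/GSH/NADPH master mix; start with cumene hydroperoxide; read 340/450 nm fluorescence at 0 and 15 min. Finals were 200 nM GPX4, 1 mM GSH, 0.5 mM CHP, 0.5 mM NADPH, 100 nM GR.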
# [3] = molecular target: Luciferin 4-monooxygenase (Photinus pyralis) (UniProt P08659); assay: Primary firefly luciferase (FLuc) qHTS assay for identification of artifact compounds. (AID 1845220); conditions: purified firefly luciferase, luminescence, 5 min; series mostly up to 54.1 µM; also: nearly all actives have a fitted effect of over 60% in size; also: potency is read from the fitted curve at half-maximal effect
# Procedure, shortened: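 Enzymatic FLuc inhibition assay: compounds pre-exposed to luciferin/ATP (10 uM each) for 15 min, then purified P. pyralis enzyme at 10 nM added. Read-out: luminescence at 5 min.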
# [4] = Primary fluorescence-based thiol-reactive (MSTI) qHTS assay for identification of artifact compounds. (AID 1845221); conditions: MSTI thiol-reactivity probe, 1 h; series mostly up to 53.8 µM; also: nearly all actives have a fitted effect of over 65% in size; also: potency is read from the fitted curve at half-maximal effect;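 as to activity change, negative = thiol reactive: thiol-reactive compounds lower the probe fluorescence signal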
# Procedure, shortened: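 Reactivity toward the thiol probe MSTI (4 uM) is scored by fluorescence at Ex/Em 525/598 nm after 1 h at room temperature. Acetyl-MSTI and MSTI define the activity scale.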
# [5] = system: Nanoluciferase (engineered Oplophorus gracilirostris luciferase); assay: Primary Nanoluciferase (NLuc) qHTS assay for identification of artifact compounds. (AID 1845222); conditions: NLuc-conditioned medium, Nano-Glo luminescence, 5 min; series mostly up to 54.1 µM;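 also: NLuc secreted into diluted conditioned medium of S16 cells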
# Procedure, shortened: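 S16 cell supernatant NLuc, 1:55; cpds qHTS; 15 min RT dark; Nano-Glo substrate 1:100, 5 min; luminescence; Hill fit of % inhibition.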
SMILES,Potency [1],Potency [2],Potency [3],Potency [4],Potency [5],"activity change, negative = inhibition [3]","activity change, negative = thiol reactive [4]","activity, negative = inhibition [5]"
COc1cc(C2CC(=O)Nc3c2cc(Br)c2ccccc32)cc(OC)c1OC (stereo not given),inactive,inactive,inactive,inactive,inactive,–,–,–
C=C1CCC2[C@](C)(CCC[C@]2(C)C(=O)O)[C@H]1CC/C(C)=C/C(=O)OC (stereo not given in full),inactive,inactive,inactive,inactive,inactive,–,–,–
C=C1C(=O)O[C@@H]2CC(C)=C([C@@H](C)CCCOC(C)=O)[C@@H](O)[C@H]12,inactive,inactive,inactive,16.5 µM (active),inactive,–,–,–
COC(=O)C1=CO[C@@H](O[C@@H]2O[C@H](CO)[C@@H](O)[C@H](O)[C@H]2O)[C@H]2[C@@H]1[C@H](O)[C@H](O)[C@]2(C)O,inactive,inactive,inactive,13 µM (active),inactive,–,–,–
CC(C)(C)NS(=O)(=O)c1ccc(-c2ccc3[nH]nc(N)c3c2)cc1,inactive,inactive,inactive,7.52 µM (active),inactive,–,–,–
COC(=O)C(CC1(O)c2ccccc2N2C(=O)C(CC(C)C)NC21)n1cnc2ccccc2c1=O (stereo not given),inactive,inactive,inactive,inactive,inactive,–,–,–
NC(=O)[C@H](Cc1ccccc1)NC(=O)[C@H](CCCN=C(N)N)NC(=O)C12CC3CC(CC(C3)C1)C2,inactive,inactive,–,–,–,0.126% [at 11.6 µM],37.2% [at 11.5 µM],3.23% [at 11.6 µM]
CC1CC(=O)C2=C(O1)OC1(C)CCC3C(C)(C)C4OC4C(=O)C3(C)C1C2 (stereo not given),inactive,inactive,inactive,16.5 µM (active),inactive,–,–,–
CC1(C)C[C@H]2C=C(C=O)[C@]3(C(=O)O)C[C@]3(C)[C@H]2C1,inactive,inactive,inactive,11.9 µM (active),inactive,–,–,–
O=C(/C=C/N1C[C@@H]2C[C@@H]1CN2c1ccccn1)c1ccccc1O,inactive,inactive,inactive,inactive,inactive,–,–,–
COc1ccc(Oc2c(Cl)cnn(C3c4ccccc4-c4ccccc43)c2=O)cc1,inactive,inactive,inactive,inactive,inactive,–,–,–
NC(=O)C(O[C@@H]1O[C@H](CO[C@@H]2O[C@H](CO)[C@@H](O)[C@H](O)[C@H]2O)[C@@H](O)[C@H](O)[C@H]1O)c1ccccc1 (stereo not given in full),inactive,inactive,inactive,inactive,inactive,–,–,–
CC(C)C1NC(=O)CNC(=O)C2CCCN2C(=O)C(Cc2c[nH]c3ccccc23)NC(=O)CNC(=O)C(C(O)c2ccc(O)cc2)NC(=O)CNC1=O (stereo not given) (cyclo(G[ξTyr(βOH)]GWPGV); configuration not given here),inactive,inactive,inactive,inactive,inactive,–,–,–
CO[C@@H]1[C@]2(O)C(=O)N3/C=C\C(C)(C)c4[nH]c5ccccc5c4/C=C\3C(=O)N2[C@]23[C@H](CO)C(C)(C)N2c2ccccc2[C@]13O,inactive,inactive,inactive,1.84 µM (active),inactive,–,–,–
COc1cn(-c2ccc(-n3cccn3)cc2F)nc(-c2ccnn2-c2ccccc2)c1=O,inactive,inactive,inactive,inactive,inactive,–,–,–
COc1ccc(C(=O)NCc2cc(C(C)C)no2)cc1OC1CCN(C)CC1,inactive,inactive,inactive,inactive,inactive,–,–,–
Cc1occc(=O)c1O[C@@H]1O[C@H](COC(=O)CC(C)(O)CC(=O)O)[C@@H](O)[C@H](O)[C@H]1O (stereo not given in full),inactive,inactive,inactive,inactive,inactive,–,–,–
COc1ccccc1N1CCN(CCCCNC(=O)c2ccc(-c3cscn3)cc2)CC1,inactive,inactive,inactive,inactive,inactive,–,–,–
COC(=O)Cn1nc(-c2cccc(OC)c2)c2ccccc21,inactive,inactive,inactive,inactive,inactive,–,–,–
COc1ccnc(CCc2nc3ncccc3[nH]2)c1,inactive,inactive,inactive,inactive,inactive,–,–,–
CC(=O)OC1C(O)/C(C)=C\C2C(OC(=O)c3ccccc3)C(C)CC2(OC(C)=O)C(OC(C)=O)C(C)/C=C/C(C)(C)C1OC(C)=O (stereo not given),inactive,inactive,inactive,inactive,inactive,–,–,–
Cc1nc2cc(-c3cc(F)cc(C#N)c3)ccc2s1,inactive,inactive,inactive,inactive,inactive,–,–,–
COCc1c(O)c(C(=O)O)c(C)c2c1OC(=O)c1c(C)cc(O)c(CO)c1O2,inactive,inactive,inactive,5.21 µM (active),inactive,–,–,–
CCC(C)C(=O)O[C@H]1C[C@](C)(O)[C@]23OC(C)(C)[C@H](C[C@H](OC(=O)c4ccccc4)[C@]2(COC(C)=O)[C@H]1OC(=O)C(C)CC)[C@H]3OC(C)=O (stereo not given in full),inactive,inactive,inactive,inactive,inactive,–,–,–
O=C(OC1C=C(CO)C2C(OC3OC(CO)C(O)C(O)C3O)OC=CC12O)c1ccc(O)cc1 (stereo not given),inactive,inactive,inactive,3.27 µM (active),inactive,–,–,–

SMILES,Potency [1],Potency [2],Potency [3],Potency [4],Potency [5],"activity change, negative = inhibition [3]","activity change, negative = thiol reactive [4]","activity, negative = inhibition [5]"
C[C@@H]1[C@H]2[C@H](O[C@@H]3O[C@H](CO)[C@@H](O)[C@H](O)[C@H]3O)OC=C(C(=O)O)[C@H]2C[C@@H]1OC(=O)/C=C/c1ccc(O)cc1,inactive,inactive,inactive,10.3 µM (active),inactive,–,–,–
CC(C)c1ccc2c(c1)C(O)CC1C(C)(C(=O)O)CCCC21C (stereo not given),inactive,inactive,inactive,inactive,inactive,–,–,–
C=C1C[C@]23C[C@@]1(O)CC[C@H]2[C@@]12C=C[C@H](O)[C@@](C)(C(=O)O1)[C@H]2[C@@H]3C(=O)O,inactive,inactive,inactive,inactive,inactive,–,–,–
C#CCCCn1cc(-c2cccc3c2N[C@@H](C)CC(=O)N3)cn1,inactive,inactive,inactive,inactive,inactive,–,–,–
N#Cc1ccc(C2CCCc3cncn32)cc1 (stereo not given),inactive,inactive,inactive,inactive,inactive,–,–,–
CC1(C)CCCC2(C)c3c4c(c(=O)oc(=O)c3=CCC12)=CCC1C(C)(C)CCCC41C (stereo not given),inactive,inactive,inactive,inactive,inactive,–,–,–
O=C(O)CC1CCC(c2ccc(NC(=O)c3nnc(Nc4ccc(F)c(F)c4)o3)cc2)CC1 (stereo not given),inactive,inactive,inactive,inactive,inactive,–,–,–
C=C1CCC2C(C)(C)CC(O)CC2(C)C1CCC(C)CCOC(=O)CCC(=O)O (stereo not given),inactive,inactive,inactive,inactive,inactive,–,–,–
Cc1cc(O[C@@H]2O[C@H](COC(=O)CC(=O)O)[C@@H](O)[C@H](O)[C@H]2O)c(C(C)C)cc1O,inactive,inactive,inactive,5.19 µM (active),inactive,–,–,–
COc1cccc(C)c1C(=O)O[C@@H]1C[C@H](O[C@H]2[C@H](O)C[C@H](O[C@@H]3CCC[C@H]4[C@H]3C=C[C@@H]3CCCC/C=C/[C@H]5C=C(C(=O)O)[C@@H](C)C[C@@]56OC(=O)C(=C6O)OC(=O)[C@@]34C)O[C@@H]2C)O[C@H](C)[C@H]1O,inactive,inactive,–,–,–,4.15% [at 11.6 µM],170% [at 11.5 µM],4.95% [at 11.6 µM]
CC(C)c1ccc2c(c1)C(=O)CC1C(C)(C(=O)O)CCCC21C (stereo not given),inactive,inactive,inactive,inactive,inactive,–,–,–
CC(=O)O[C@@H]1C=C2[C@H](CC[C@@]3(C)[C@@]2(O)CC[C@H]2Cc4c([nH]c5ccccc45)[C@@]23C)O[C@@H]1C(C)(C)O,inactive,inactive,inactive,4.12 µM (active),inactive,–,–,–
Cc1cc(-c2nncc3c(C(C)(C)C)c(OCc4ncnn4C)nn23)no1,inactive,inactive,inactive,inactive,inactive,–,–,–
COC(=O)C1=CO[C@@H](O[C@@H]2O[C@H](CO)[C@@H](O)[C@H](O)[C@H]2O)[C@H]2[C@@H]1C=C[C@]21C=C([C@H](C)OC(=O)/C=C/c2ccc(O[C@@H]3O[C@H](CO)[C@@H](O)[C@H](O)[C@H]3O)cc2)C(=O)O1,inactive,inactive,inactive,inactive,inactive,–,–,–
COc1ccc(/C=C/C(=O)N2CCCC2)cc1,inactive,inactive,inactive,inactive,inactive,–,–,–
COc1cc(CO)cc(OC)c1O[C@@H]1O[C@H](CO)[C@@H](O)[C@H](O)[C@H]1O,inactive,inactive,inactive,inactive,inactive,–,–,–
COc1cc(C(CO)CO[C@@H]2O[C@H](CO)[C@@H](O)[C@H](O)[C@H]2O)ccc1O (stereo not given in full),inactive,inactive,inactive,inactive,inactive,–,–,–
CC(C/C=C/C(C)(C)O)C1CCC(C)(O)C(O)C1 (stereo not given),inactive,inactive,inactive,inactive,inactive,–,–,–
O=C(/C=C/c1ccc(O)c(O)c1)O[C@H]1[C@H](OC2CCCCC2O)O[C@H](CO)[C@@H](O)[C@@H]1O (stereo not given in full),inactive,inactive,inactive,2.07 µM (active),inactive,–,–,–
CC(=O)O[C@@]1(C)[C@@H]2CC(=C(C)C)C(=O)C[C@@]2(C)CC[C@H]1OC(=O)C1(C)OC1C (stereo not given in full),inactive,inactive,inactive,inactive,inactive,–,–,–
C=C1CCC2C(C)(C(=O)OC)CCCC2(C)C1CCC1=CCOC1=O (stereo not given),inactive,inactive,inactive,inactive,inactive,–,–,–
Cc1noc2c1-c1ccccc1C(c1ccc(Cl)cc1)=N[C@H]2CC(N)=O,inactive,inactive,inactive,inactive,inactive,–,–,–
CC1(C)C=Cc2c(ccc3c2N=C2C(C)(C)[C@@H]4C[C@]56CCCN5C(=O)[C@@]4(C[C@]23O)NC6=O)O1,inactive,inactive,inactive,inactive,inactive,–,–,–
Oc1ccccc1-c1cc(-c2ccccc2F)[nH]n1,inactive,inactive,1.69 µM (active),inactive,inactive,–,–,–
C[C@@]1(O)[C@H](O)[C@@H](CO)O[C@H]1n1cnc2c(=O)[nH]c(N)nc21,inactive,inactive,inactive,inactive,inactive,–,–,–
